From PubChem BioAssay (NCATS)
Inconclusive results are not listed. Where a call stands in place of a potency, no number is given. Calls of active or inactive are those of the source. The call rests on the fitted dose curve; in most records, active means well fitted curve in the direction sought with a large enough effect; inconclusive means small, poorly fitted or top-dose-only effect, or another doubt; inactive means no such curve, though single readings can be large; an effect the other way counts as inactive or inconclusive.

What was measured:
[1] = molecular target: Glutathione peroxidase 1 (Homo sapiens) (UniProt P07203); assay: Primary qHTS Assay for Inhibitors of Recombinant Selenoprotein Glutathione Peroxidase 1 (GPX1) (AID 1845191); further: nearly all actives have a fitted effect of over 65% in size; further: potency means the concentration at half of the fitted maximal effect
Sequence of Glutathione peroxidase 1 (Homo sapiens) (P07203 whole entry, looked up): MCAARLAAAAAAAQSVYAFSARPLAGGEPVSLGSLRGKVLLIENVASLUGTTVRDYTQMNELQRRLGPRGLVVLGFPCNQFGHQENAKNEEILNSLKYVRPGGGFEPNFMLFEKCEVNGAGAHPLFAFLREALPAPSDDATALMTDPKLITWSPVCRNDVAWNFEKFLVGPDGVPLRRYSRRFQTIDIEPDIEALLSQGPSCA
Procedure, shortened: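 10 nM GPX1 + cpd, 30 min RT; start w/ 1 mM GSH, 0.5 mM cumene hydroperoxide, 0.5 mM NADPH, 100 nM GR, 0.01% BSA; buffer 50 mM Tris-HCl pH 7.5, 2 mM EDTA, 150 mM NaCl; Fl 340/450, 0 & 15 min.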

[2] = molecular target: Phospholipid hydroperoxide glutathione peroxidase GPX4 (Homo sapiens) (UniProt P36969); assay: Primary qHTS Assay for Inhibitors of Recombinant Selenoprotein Glutathione Peroxidase 4 (GPX4) (AID 1845192); further: nearly all actives have a fitted effect of over 65% in size
Sequence of Phospholipid hydroperoxide glutathione peroxidase GPX4 (Homo sapiens) (P36969 whole entry, looked up): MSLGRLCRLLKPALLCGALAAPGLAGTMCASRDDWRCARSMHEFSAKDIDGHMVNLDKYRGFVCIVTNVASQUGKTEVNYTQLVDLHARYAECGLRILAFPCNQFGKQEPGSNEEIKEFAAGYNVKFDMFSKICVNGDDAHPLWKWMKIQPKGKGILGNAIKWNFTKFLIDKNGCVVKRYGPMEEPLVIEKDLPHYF
Procedure, shortened: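 NADPH consumption, followed by fluorescence at 340/450 nm between 0 and 15 min, reports GPX4 activity via coupled glutathione reductase (100 nM). Enzyme 200 nM was pre-exposed to compound 30 min; 0.5 mM cumene hydroperoxide and 1 mM GSH served as substrates.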

[3] = molecular target: Luciferin 4-monooxygenase (Photinus pyralis) (UniProt P08659); assay: Primary firefly luciferase (FLuc) qHTS assay for identification of artifact compounds. (AID 1845220); conditions: outcome: dose series up to 54.1 µM unless noted; further: nearly all actives have a fitted effect of over 60% in size
Procedure, shortened: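 Cell-free, 1536-well qHTS. Buffer pH 7.6 with 0.01% Tween-20 and 0.05% BSA; 10 uM D-luciferin, 10 uM ATP; 10 nM P. pyralis luciferase; luminescence after 5 min.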

[4] = test system: Nanoluciferase (engineered Oplophorus gracilirostris luciferase); assay: Primary Nanoluciferase (NLuc) qHTS assay for identification of artifact compounds. (AID 1845222); further: series mostly up to about 54 µM
Procedure, shortened: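 Compounds are pinned into diluted (1:55) conditioned medium of NLuc-expressing S16 cells and held 15 min at room temperature protected from light. Nano-Glo substrate follows, and luminescence is read 5 min later.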

[5] = Primary redox qHTS assay for identification of artifact compounds. (AID 1845223)
Procedure, shortened: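 Amplex Red (25 uM) and HRP (250 mU/mL) in HBSS, with compounds for 15 min, then 250 uM DTT for 30 min, room temperature, dark. Fluorescence 525/598 nm read; normalized to DMSO and 10 uM DA3003; Hill fit.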

[6] = Quantitative High-Throughput drug screen in 47 multiple myeloma cell lines against the NCATS MIPE library collection: FR4_PLB cell viability assay (AID 1918924; further: nearly all actives have a fitted effect of over 35% in size; further: potency means the concentration at half of the fitted maximal effect)
Procedure, shortened: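 Luminescent ATP measurement with CellTiter-Glo gives viability, scaled between DMSO-only wells (100%) and media-only wells (0%). Cells, 500 per well, faced library compounds for 48 hours at 37C.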

[7] = Quantitative High-Throughput drug screen in 47 multiple myeloma cell lines against the NCATS MIPE library collection: Delta47_JCRB cell viability assay (AID 1918925; further: nearly all actives have a fitted effect of over 45% in size; further: potency means the concentration at half of the fitted maximal effect)
Procedure, shortened: (§1)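 Myeloma cell lines, 500 cells per well, exposed to MIPE 4.0 library compounds for 48 h at 37C, 5% CO2. Viability from ATP by CellTiter-Glo luminescence; normalised to DMSO (100%) and media-only (0%) wells.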

[8] = Quantitative High-Throughput drug screen in 47 multiple myeloma cell lines against the NCATS MIPE library collection: EJM_DSMZ cell viability assay (AID 1918926; further: nearly all actives have a fitted effect of over 30% in size; further: potency means the concentration at half of the fitted maximal effect)
Procedure, shortened: as §1

[9] = Primary fluorescence-based thiol-reactive (MSTI) qHTS assay for identification of artifact compounds. (AID 1845221); further: nearly all actives have a fitted effect of over 65% in size; further: potency means the concentration at half of the fitted maximal effect
Procedure, shortened: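 Reactivity toward the thiol probe MSTI (4 uM) is scored by fluorescence at Ex/Em 525/598 nm after 1 h at room temperature. Acetyl-MSTI and MSTI define the activity scale.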

Structure (SMILES)	Potency [1]	Potency [2]	outcome [3]	outcome [4]	outcome [5]	Potency [6]	Potency [7]	Potency [8]	Potency [9]
O=C(O)CNC(=O)c1c(O)c2ccccc2n(Cc2ccccc2)c1=O	inactive	inactive	inactive	inactive	inactive	inactive	inactive	inactive	
CN(C)NC(=O)CCC(=O)O	inactive	inactive				inactive			
CCc1c(C(=O)C(N)=O)c2c(OCC(=O)O)cccc2n1Cc1ccccc1	inactive	inactive	inactive	inactive	inactive	inactive	inactive	inactive	
CC(=O)Nc1ccc(OC[C@](C)(O)C(=O)Nc2ccc([N+](=O)[O-])c(C(F)(F)F)c2)cc1	inactive	inactive	inactive	inactive	inactive	inactive			
O=C(NCC1CCOCC1)c1cnc(Nc2ccc(Cl)cc2Cl)nc1C(F)(F)F	inactive	inactive	inactive	inactive	inactive	14.8 µM (active)	7.43 µM (active)	inactive	inactive
NC1=NC(=O)N2CC12 (stereo not drawn)	inactive	inactive				inactive	10.5 µM (active)		
O=S(=O)(F)Cc1ccccc1	inactive	inactive				inactive	2.96 µM (active)		
CN1CCN(c2ccc([N+](=O)[O-])c3no[n+]([O-])c23)CC1	18.3 µM (active)	inactive	inactive		inactive	20.9 µM (active)	8.33 µM (active)		11.9 µM (active)
COc1ccc(N(C(=O)Oc2c(C)cccc2C)c2ccnc(Nc3ccc(N4CCN(C)CC4)cc3)n2)c(OC)c1	inactive	inactive	inactive	inactive	inactive	2.64 µM (active)	4.18 µM (active)		
Cc1c(C(=O)Nc2cccc(C(F)(F)F)c2)cc(-c2ccccc2)n1CCCN1CCOCC1	inactive	inactive	inactive	inactive	inactive	23.5 µM (active)	16.6 µM (active)	18.7 µM (active)	inactive
CCN(CC)C(=O)c1ccc(C2=CC3(CCNCC3)Oc3cccc(O)c32)cc1	inactive	inactive	inactive	inactive	inactive		inactive	inactive	inactive
CC(C)N(CCNC(=O)CN1CCCC1=O)C(C)C	inactive	inactive	inactive	inactive	inactive	inactive	inactive	inactive	inactive
O=C(Nc1ccncc1)C(=O)c1cn(Cc2ccc(Cl)cc2)c2ccccc12	inactive	inactive				0.0166 µM (active)	0.0166 µM (active)		
C[C@]12CC[C@@H]3[C@@H](CCC4=CC(=O)CC[C@@H]43)[C@@H]1CC[C@@H]2OC(=O)CCc1ccccc1	inactive	inactive				inactive			
Clc1ccccc1C(c1ccccc1)(c1ccccc1)n1cccn1	inactive	inactive				inactive	inactive		
CN(C)[C@@H]1C(=O)C(C(N)=O)=C(O)[C@@]2(O)C(=O)C3=C(O)c4c(O)cccc4[C@@](C)(O)[C@H]3[C@H](O)[C@@H]12	inactive	inactive				inactive			
CC(C)[C@]12O[C@H]1[C@@H]1O[C@]13[C@]1(O[C@H]1C[C@H]1C4=C(CC[C@@]13C)C(=O)OC4)[C@@H]2O	inactive	inactive	inactive	inactive	inactive				inactive
Cc1ccccc1-n1c(Cn2cnc3c(N)ncnc32)nc2cccc(C)c2c1=O	inactive	inactive	inactive	inactive	inactive	6.62 µM (active)	0.105 µM (active)		inactive
Cc1[nH]nc2ccc(-c3cncc(OC[C@@H](N)Cc4c[nH]c5ccccc45)c3)cc12	inactive	inactive	inactive	inactive	inactive	0.833 µM (active)	0.209 µM (active)	0.935 µM (active)	inactive
O=C1C=CC[C@@H]2[C@H]3CCCN4CCC[C@@H](CN12)[C@@H]34	inactive	inactive	inactive	inactive	inactive	11.8 µM (active)			inactive
CCN1CCN(C(=O)Cc2ccc(Nc3ncc(F)c(Nc4ccc(C(=O)Nc5ccccc5Cl)cc4)n3)cc2)CC1	inactive	inactive	inactive	inactive	inactive	3.72 µM (active)	1.32 µM (active)	8.33 µM (active)	inactive

Structure (SMILES)	Potency [1]	Potency [2]	outcome [3]	outcome [4]	outcome [5]	Potency [6]	Potency [7]	Potency [8]	Potency [9]
O=C(Oc1ccc([N+](=O)[O-])cc1)N1CCC(C(O)(c2ccc3c(c2)OCO3)c2ccc3c(c2)OCO3)CC1	inactive	inactive	inactive	inactive	inactive	inactive		inactive	inactive
CCNC(=O)CC1N=C(c2ccc(Cl)cc2)c2cc(OC)ccc2-n2c(C)nnc21 (stereo not drawn)	inactive	inactive	inactive	inactive	inactive		6.62 µM (active)		inactive
C[C@]12CC[C@H]3[C@@H](CCC4=CC(=O)CC[C@@]43C)[C@H]1CC[C@H]2OC(=O)CCC1CCCC1	inactive	inactive				inactive	inactive		
CCCCCC[C@H]1C(=O)O[C@H](C)[C@H](NC(=O)c2cccc(NC=O)c2O)C(=O)O[C@@H](C)[C@@H]1OC(=O)CC(C)C	inactive					0.0662 µM (active)	0.0526 µM (active)		
C#C[C@]1(O)C=C[C@@H]2[C@@H]3CCC4=CC(=O)CC[C@@H]4[C@H]3CC[C@@]21CC						inactive			
C[C@]12CC[C@H](O)CC1=CC[C@H]1[C@H]3CCC(=O)[C@@]3(C)CC[C@@H]12						inactive			
CC(N[C@H]1C[C@H]1c1ccccc1)c1ccc2c(c1)OCCO2 (stereo partly drawn)		inactive	inactive	inactive	inactive	inactive	inactive	inactive	inactive
O=c1cccc2n1CC1CNC[C@H]2C1	inactive	inactive				inactive		inactive	
CCOP(=O)(OCC)C(C)NC(=O)N(CCCl)N=O (stereo not drawn)	inactive	inactive				inactive	inactive	inactive	
CC(C)[C@H]1C(=O)N[C@H](CO)Cc2c[nH]c3cccc(c23)N1C	inactive	inactive					inactive		
CCOC(=O)c1cncn1[C@H](C)c1ccccc1						inactive	inactive		
c1cc2c(cc1[C@H]1OC[C@H]3[C@H]1CO[C@H]3c1ccc3c(c1)OCO3)OCO2						inactive	inactive		
COc1ccc(C(=O)c2c(C)n(CCN3CCOCC3)c3cc(I)ccc23)cc1	inactive	inactive					16.6 µM (active)		
C[C@]12COC(=O)C[C@@H]1CC[C@@H]1[C@H]2CC[C@@]2(C)[C@H]1CC[C@]2(C)O						inactive	inactive		
CC(C)(C)[C@]1(O)C[C@@H]2OC(=O)C[C@@]23C(=O)O[C@@H]2OC(=O)[C@H](O)C213 (stereo partly drawn)						inactive			
C=C[C@@H]1CN2CCC1C[C@H]2[C@H](O)c1ccnc2ccccc12 (stereo partly drawn)						18.7 µM (active)			
CCOC(=O)Nc1ccc(NCc2ccc(F)cc2)cc1N			inactive	inactive	inactive	inactive	7.43 µM (active)	inactive	1.19 µM (active)
CC(C)(O)C(=O)Nc1ccc([N+](=O)[O-])c(C(F)(F)F)c1	inactive	inactive				inactive	7.43 µM (active)		
CC(=O)N(C)c1cccc(-c2ccnc3c(C(=O)c4cccs4)cnn23)c1	inactive		inactive	inactive	inactive	inactive			inactive
CC(=O)[O][Hg][c]1ccccc1		inactive							
c1ccc2c(CN3CCNCC3)cccc2c1	inactive	inactive				inactive	inactive	inactive	
